Results reported in the supplement of paper PMC11732987, “Enantioselective OTUD7B fragment discovery through chemoproteomics screening and high-throughput optimisation” (Communications Chemistry, 2025).

Key:
Test in all cases: log2 ratio of Biotin-Ahx-Ub-VS probe labelling (fragment/DMSO); higher = less target engagement (more negative = stronger competition), active = hit call of the paper (q ≤ 0.05, log2 ratio ≤ -1)
Details in all cases: compound concentration: 200 uM; treatment time: 3 h
[1] = biological target: UniProt O00507
Summary of the method: (§1)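 In triplicate, 495 µg of HEK293T lysate per sample was incubated with fragment at 200 µM or vehicle for 3 h. Biotin-Ahx-Ub-VS was then added to 0.5 µM final for 1 h, and labelled DUBs were captured with NeutrAvidin, digested with LysC and trypsin, and measured by diaPASEF LC-MS/MS. Data are average log2 fragment/vehicle ratios by unpaired t-test from global-median-normalised Spectronaut label-free quantities, restricted to proteins with ≥2 unique peptides.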

[2] = biological target: UniProt P51784
Summary of the method: as §1

[3] = biological target: T1, UniProt Q5T2D3
T1 sequence (whole entry): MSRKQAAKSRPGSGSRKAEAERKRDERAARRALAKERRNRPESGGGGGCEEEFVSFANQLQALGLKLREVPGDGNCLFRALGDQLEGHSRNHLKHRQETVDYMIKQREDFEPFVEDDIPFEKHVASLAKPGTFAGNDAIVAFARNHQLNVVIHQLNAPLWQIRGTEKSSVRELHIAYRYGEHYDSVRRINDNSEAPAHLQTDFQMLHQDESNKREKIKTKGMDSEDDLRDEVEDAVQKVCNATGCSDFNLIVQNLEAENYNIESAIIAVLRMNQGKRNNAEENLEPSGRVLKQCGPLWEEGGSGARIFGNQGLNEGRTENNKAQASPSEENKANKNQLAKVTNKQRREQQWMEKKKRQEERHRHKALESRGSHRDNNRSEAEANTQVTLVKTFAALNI
Summary of the method: as §1

[4] = biological target: T2, UniProt Q8TE49
T2 sequence (whole entry): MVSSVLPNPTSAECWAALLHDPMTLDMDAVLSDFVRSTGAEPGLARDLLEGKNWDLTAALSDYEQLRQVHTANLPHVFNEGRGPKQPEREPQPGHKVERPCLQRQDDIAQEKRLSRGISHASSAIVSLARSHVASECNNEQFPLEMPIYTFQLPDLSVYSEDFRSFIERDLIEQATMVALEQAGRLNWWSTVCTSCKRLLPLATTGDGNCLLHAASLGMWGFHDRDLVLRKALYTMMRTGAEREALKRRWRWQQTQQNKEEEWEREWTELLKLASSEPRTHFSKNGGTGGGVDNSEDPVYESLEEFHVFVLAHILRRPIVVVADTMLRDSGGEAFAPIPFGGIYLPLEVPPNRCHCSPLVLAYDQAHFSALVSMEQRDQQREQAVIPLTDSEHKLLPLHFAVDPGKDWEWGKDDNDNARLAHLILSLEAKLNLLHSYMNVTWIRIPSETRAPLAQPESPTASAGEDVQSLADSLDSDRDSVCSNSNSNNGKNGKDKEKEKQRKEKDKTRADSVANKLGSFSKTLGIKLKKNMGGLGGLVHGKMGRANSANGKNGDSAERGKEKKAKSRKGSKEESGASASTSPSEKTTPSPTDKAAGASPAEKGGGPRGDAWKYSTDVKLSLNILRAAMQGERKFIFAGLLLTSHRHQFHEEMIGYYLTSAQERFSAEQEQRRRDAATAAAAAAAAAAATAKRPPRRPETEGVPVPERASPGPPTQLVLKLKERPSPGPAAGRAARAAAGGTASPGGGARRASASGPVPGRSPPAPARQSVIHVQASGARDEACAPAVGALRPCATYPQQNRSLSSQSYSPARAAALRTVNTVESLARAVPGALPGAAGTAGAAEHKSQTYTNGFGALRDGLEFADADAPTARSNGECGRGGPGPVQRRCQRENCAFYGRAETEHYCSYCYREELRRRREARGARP
Summary of the method: as §1

[5] = biological target: T3, UniProt Q9P2H5
T3 sequence (whole entry): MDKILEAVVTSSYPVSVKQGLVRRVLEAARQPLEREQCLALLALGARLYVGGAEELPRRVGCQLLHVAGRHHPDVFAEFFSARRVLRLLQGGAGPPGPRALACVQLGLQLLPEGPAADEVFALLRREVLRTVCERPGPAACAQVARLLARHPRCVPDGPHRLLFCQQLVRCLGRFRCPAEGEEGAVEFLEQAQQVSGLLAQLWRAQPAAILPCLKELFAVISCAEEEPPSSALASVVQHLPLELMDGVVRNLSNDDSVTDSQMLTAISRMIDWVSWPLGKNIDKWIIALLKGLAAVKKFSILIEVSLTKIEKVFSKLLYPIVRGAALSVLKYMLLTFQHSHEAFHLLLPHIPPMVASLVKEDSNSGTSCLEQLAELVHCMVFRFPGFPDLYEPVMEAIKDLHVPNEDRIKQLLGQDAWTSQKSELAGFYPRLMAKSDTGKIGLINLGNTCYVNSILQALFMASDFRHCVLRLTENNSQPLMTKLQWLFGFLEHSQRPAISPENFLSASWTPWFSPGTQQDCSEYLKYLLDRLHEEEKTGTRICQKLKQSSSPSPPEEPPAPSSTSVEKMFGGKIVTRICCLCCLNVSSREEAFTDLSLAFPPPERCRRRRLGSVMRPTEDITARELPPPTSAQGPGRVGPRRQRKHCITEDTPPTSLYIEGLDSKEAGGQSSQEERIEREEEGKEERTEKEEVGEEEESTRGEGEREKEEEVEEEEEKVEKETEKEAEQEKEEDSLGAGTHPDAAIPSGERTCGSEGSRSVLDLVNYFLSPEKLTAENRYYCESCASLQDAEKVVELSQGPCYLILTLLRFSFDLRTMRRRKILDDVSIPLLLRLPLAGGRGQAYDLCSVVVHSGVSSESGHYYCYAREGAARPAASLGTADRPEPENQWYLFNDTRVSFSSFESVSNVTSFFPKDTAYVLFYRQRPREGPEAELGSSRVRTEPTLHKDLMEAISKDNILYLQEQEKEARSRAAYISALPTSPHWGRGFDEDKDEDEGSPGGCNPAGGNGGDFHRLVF
Summary of the method: as §1

[6] = biological target: T4, UniProt Q9UGI0
T4 sequence (whole entry): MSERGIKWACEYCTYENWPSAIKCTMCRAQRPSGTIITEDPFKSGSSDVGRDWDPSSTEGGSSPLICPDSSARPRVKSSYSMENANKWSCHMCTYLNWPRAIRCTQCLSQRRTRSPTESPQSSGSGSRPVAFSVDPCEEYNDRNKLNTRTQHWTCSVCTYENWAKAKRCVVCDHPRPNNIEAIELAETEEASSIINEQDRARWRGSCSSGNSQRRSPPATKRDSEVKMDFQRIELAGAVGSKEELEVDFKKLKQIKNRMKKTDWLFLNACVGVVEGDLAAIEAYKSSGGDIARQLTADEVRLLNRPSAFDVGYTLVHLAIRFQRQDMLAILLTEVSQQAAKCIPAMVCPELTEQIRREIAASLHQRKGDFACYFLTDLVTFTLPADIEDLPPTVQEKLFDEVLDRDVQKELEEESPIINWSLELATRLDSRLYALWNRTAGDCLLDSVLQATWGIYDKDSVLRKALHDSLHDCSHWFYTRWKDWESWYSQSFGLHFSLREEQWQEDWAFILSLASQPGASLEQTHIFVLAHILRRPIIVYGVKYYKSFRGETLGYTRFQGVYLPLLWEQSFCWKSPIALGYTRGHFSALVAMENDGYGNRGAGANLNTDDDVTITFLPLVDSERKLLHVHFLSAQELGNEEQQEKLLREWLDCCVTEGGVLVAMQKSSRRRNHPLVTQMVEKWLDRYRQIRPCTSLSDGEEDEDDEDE
Summary of the method: as §1

[7] = biological target: T5, YOD1 (UniProt Q5VVQ6)
T5 sequence (whole entry): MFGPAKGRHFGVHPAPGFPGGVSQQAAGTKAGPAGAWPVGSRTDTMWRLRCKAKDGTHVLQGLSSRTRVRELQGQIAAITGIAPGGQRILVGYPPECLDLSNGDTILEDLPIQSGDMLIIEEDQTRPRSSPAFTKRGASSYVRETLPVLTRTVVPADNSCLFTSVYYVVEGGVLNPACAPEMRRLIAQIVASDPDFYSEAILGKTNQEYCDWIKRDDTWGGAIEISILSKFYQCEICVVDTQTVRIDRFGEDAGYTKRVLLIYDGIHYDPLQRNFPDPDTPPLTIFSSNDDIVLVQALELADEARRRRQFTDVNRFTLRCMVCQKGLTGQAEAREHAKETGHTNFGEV
Summary of the method: as §1

Measured: log2 ratio of Biotin-Ahx-Ub-VS probe labelling

Sequence of UniProt O00507 (O00507 whole entry, the tested form may be a part): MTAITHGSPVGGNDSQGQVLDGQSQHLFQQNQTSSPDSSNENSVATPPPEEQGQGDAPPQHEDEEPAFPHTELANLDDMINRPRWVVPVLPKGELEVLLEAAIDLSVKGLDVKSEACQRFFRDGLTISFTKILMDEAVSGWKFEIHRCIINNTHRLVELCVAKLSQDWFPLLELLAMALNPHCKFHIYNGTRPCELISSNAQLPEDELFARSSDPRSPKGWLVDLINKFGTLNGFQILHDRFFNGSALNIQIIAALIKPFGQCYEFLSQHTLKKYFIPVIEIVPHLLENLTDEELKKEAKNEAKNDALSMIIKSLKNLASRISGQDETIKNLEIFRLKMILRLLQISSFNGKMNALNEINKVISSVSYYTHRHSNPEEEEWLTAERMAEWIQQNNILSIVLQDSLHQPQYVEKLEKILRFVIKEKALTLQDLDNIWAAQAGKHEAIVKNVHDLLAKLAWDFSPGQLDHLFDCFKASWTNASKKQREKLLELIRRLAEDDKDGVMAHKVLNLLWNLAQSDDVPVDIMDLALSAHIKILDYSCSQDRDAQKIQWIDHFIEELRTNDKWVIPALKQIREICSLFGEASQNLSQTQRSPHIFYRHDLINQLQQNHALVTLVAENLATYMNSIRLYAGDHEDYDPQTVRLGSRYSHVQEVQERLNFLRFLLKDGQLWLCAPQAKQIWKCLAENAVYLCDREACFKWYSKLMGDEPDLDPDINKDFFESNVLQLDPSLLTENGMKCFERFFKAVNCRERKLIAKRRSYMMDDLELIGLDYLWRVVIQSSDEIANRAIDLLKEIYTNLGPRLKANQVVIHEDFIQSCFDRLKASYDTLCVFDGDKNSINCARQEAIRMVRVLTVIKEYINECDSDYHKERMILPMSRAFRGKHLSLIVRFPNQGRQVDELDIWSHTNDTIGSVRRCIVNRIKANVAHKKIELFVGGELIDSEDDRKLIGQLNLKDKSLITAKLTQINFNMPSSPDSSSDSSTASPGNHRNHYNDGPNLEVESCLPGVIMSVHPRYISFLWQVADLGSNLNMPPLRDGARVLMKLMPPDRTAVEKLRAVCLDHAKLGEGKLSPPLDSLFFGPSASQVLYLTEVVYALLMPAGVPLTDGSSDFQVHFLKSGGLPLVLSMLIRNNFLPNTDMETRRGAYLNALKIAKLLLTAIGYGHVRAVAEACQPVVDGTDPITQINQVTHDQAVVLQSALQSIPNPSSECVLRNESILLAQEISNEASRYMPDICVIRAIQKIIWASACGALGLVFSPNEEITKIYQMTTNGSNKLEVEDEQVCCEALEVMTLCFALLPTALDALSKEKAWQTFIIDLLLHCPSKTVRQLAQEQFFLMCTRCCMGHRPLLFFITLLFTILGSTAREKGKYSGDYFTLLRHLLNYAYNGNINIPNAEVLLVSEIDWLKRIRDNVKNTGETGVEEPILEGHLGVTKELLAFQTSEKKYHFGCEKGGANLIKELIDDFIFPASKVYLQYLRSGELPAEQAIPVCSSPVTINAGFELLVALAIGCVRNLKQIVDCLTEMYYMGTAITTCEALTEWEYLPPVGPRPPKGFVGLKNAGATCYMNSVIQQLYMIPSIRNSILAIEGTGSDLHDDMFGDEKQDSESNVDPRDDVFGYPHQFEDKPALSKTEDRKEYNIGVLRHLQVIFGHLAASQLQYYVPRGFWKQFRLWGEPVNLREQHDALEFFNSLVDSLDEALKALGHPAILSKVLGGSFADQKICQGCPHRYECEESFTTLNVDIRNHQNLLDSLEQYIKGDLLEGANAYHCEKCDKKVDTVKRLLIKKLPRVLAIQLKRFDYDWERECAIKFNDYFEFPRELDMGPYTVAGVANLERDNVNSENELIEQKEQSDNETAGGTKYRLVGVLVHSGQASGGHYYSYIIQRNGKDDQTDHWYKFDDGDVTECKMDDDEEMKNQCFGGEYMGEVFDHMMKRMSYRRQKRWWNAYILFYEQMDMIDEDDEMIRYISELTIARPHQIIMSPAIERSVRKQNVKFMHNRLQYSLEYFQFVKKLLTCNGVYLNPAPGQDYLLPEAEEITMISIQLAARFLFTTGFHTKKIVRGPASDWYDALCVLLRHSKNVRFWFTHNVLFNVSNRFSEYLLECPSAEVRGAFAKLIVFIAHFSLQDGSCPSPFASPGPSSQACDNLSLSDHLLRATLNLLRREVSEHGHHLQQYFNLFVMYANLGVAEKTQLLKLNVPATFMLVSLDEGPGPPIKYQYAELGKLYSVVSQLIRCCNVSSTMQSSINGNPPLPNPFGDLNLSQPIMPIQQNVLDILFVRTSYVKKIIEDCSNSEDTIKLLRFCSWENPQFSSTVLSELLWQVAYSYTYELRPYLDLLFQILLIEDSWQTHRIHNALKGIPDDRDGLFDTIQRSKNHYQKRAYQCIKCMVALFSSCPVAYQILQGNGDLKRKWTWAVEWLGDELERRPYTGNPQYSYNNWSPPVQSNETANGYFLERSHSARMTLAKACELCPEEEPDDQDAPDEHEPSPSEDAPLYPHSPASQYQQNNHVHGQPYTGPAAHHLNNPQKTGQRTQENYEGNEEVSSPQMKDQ
Sequence of UniProt P51784 (P51784 whole entry): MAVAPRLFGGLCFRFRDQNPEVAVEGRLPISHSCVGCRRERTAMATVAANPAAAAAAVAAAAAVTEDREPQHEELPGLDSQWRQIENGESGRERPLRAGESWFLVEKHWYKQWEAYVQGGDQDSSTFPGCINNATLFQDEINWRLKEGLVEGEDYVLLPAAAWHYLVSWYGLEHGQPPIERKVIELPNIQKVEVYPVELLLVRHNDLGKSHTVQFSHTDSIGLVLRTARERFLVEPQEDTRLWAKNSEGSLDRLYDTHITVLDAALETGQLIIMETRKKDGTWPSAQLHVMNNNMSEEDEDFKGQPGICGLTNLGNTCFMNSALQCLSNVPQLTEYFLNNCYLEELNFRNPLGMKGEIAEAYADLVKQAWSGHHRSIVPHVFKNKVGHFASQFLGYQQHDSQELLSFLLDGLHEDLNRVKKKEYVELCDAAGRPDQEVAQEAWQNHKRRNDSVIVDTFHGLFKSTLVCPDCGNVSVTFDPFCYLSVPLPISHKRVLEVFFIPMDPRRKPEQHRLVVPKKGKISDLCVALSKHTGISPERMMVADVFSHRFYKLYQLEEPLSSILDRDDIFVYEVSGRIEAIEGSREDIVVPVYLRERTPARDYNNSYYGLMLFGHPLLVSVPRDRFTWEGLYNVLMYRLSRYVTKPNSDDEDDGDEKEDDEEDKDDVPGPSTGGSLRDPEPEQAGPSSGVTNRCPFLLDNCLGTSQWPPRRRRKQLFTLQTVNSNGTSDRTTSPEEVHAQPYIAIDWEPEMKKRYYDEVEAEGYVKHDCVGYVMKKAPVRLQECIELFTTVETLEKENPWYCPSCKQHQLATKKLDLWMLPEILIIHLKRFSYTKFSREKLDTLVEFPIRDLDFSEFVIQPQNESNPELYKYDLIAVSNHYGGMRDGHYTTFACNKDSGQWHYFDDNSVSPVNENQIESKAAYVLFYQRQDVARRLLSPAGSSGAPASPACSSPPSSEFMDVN

O=C(CCl)NC1CCOc2ccccc21 (stereo not given)
active: [4] -1.79
inactive: [1] -0.574 | [2] -0.702 | [3] -0.795 | [5] -0.687 | [6] -0.865 | [7] -0.774

NS(=O)(=O)c1ccc(Cl)c(NC(=O)CCl)c1
inactive: [1] -0.168 | [2] 0.0886 | [3] -0.424 | [5] -0.0565 | [6] -0.791 | [7] -0.361
active: [4] -1.53

Cc1ccccc1CN(C)C(=O)CCl
inactive: [2] -0.62 | [3] -0.704 | [5] -0.712 | [7] -0.638
active: [1] -1.06 | [4] -1.06 | [6] -1.3

O=C(CCl)N1CCC(=C(F)CO)C1
inactive: [1] 0.605 | [2] 0.155 | [3] 0.0125 | [4] -0.47 | [5] -0.115 | [6] -0.16 | [7] 0.406

O=C(CCl)Nc1cc(Cl)ccc1-n1cncn1
inactive: [2] -0.871 | [3] -0.95 | [5] -0.954
active: [1] -1.06 | [4] -1.44 | [6] -1.05 | [7] -1.12

O=C(CCl)NCc1ccc(N2CCOCC2)nc1
inactive: [1] -0.134 | [2] -0.0382 | [3] -0.374 | [4] -0.316 | [5] -0.162 | [6] -0.475 | [7] -0.207

O=C(CCl)Nc1cc2c(cc1Cl)OCCO2
inactive: [1] 0.223 | [2] 0.121 | [3] -0.437 | [4] -0.908 | [5] -0.253 | [6] -0.402 | [7] 0.302

C/C(=C\CNC(=O)CCl)c1cnn(C)c1.Cl
inactive: [1] -0.224 | [2] -0.391 | [3] -0.0109 | [4] -0.499 | [5] -0.465 | [6] -0.0207 | [7] -0.155

CCC1c2ccsc2CCN1C(=O)CCl (stereo not given)
inactive: [1] -0.266 | [2] -0.306 | [3] -0.0335 | [4] -0.771 | [5] -0.118 | [6] -0.444 | [7] -0.026

O=C(CCl)N1CCc2ccccc2C(O)C1 (stereo not given)
inactive: [1] -0.255 | [2] -0.0328 | [3] -0.418 | [4] -0.836 | [5] 0.153 | [7] -0.325
active: [6] -1.86
